Source: PubChem
The list is not random: actives were taken first. Their share in the collection is about 2.8%.
DRD3 agonist – activates the human D3 dopamine receptor | D3R DiscoveRx beta-arrestin cells, luminescence, 90 min | max activation, % | 410,000 tested, 0.58% active | AID 652048 | P35462; in the data active = max activation above about 30%; note: 0% is about no effect
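Agonist mode: compounds and dopamine controls were applied to plated cells for 90 min at 37 degrees C after an overnight attachment at 1500 cells/well. Luminescent read-out followed 30 - 60 minutes at room temperature with DiscoveRx detection reagent.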
pAkt inh – blocks phosphorylation of Akt. Neuro2A IGF-stimulated pAkt S473 HTRF, 20 min; stronger effect = lower value. activity change, % for hits at 50 µM. 360,000 tested, 0.32% active; in the data active = activity change below about -80%; inconclusive = mostly about -51% to -80%; note: % is set by controls: 0 for no effect and ±100 for the full control effect
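Neuro2A cells (4,500/well, DMEM with 0.5% FBS) were treated with compound at a single 50 µM final concentration, stimulated with 6 nM IGF for 20 min at 37 °C, and lysed. Phospho-Akt Ser473 was read by HTRF as 665/615 ratio ×10^4.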
LDHA inh – blocks human lactate dehydrogenase A; activity change, % (values are at about 110 or 230 µM); AID 1347041; 480,000 tested, 0.15% active; purified LDHA, NADH/diaphorase-resazurin fluorescence; stronger effect = lower value; P00338; in the data active = activity change below about -30%; inconclusive = mostly about -25% to -30%;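 note: plate controls were DMSO wells for no effect and wells without enzyme for full effect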
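Resorufin fluorescence (ex540/em590), read at 0 and 20 min after diaphorase/resazurin addition, reports the NADH left after a 5 min room-temperature reaction of 2 nM human LDH5 with 0.06 mM NADH and 0.2 mM pyruvate.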
PI4K2A inh – blocks human PI4K2A kinase activity; activity change, negative = inhibition, % at 76.9 µM; purified PI4K2A, ADP-Glo luminescence, 1 h; stronger effect = lower value; 420,000 tested, 0.13% active; AID 1346378; in the data active = activity change below about -50%; inconclusive = mostly about -30% to -49%;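 note: -100% = wells without enzyme as full effect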
Target sequence (Q9BTU6 whole entry, looked up): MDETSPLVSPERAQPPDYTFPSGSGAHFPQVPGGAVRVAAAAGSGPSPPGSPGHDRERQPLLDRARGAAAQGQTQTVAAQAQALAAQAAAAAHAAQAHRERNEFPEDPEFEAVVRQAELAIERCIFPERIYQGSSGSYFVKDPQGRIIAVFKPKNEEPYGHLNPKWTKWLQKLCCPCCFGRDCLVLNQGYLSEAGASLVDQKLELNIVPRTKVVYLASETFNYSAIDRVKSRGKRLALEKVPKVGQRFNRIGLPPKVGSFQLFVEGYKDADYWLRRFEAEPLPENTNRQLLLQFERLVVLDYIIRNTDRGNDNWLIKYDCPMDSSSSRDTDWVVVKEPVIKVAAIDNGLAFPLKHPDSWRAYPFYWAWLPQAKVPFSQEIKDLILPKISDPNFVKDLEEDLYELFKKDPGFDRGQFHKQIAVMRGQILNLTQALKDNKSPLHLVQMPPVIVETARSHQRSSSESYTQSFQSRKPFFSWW
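PI4K2A activity was measured by ADP-Glo luminescence: enzyme (4 ug/mL stock) and phosphatidylinositol (1.2 mM stock) in Tris pH 7.5/MgCl2/EGTA/Triton X-100 buffer were reacted with ATP (300 microM stock) for one hour at ambient temperature.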
DRD3 antagonist – blocks the human D3 dopamine receptor; P35462; D3R cells, DiscoveRx beta-arrestin luminescence, antagonist mode; stronger effect = lower value; max response, negative = inhibition, %; 360,000 tested, 2.5% active; in the data active = max response below about -50%; inconclusive = no clear call, values can overlap the other calls; note: % is set by controls: 0 for no effect and ±100 for the full control effect
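Cells expressing the human receptor were seeded at 1500 cells/well, incubated overnight at 37 degrees C in 5% CO2, then exposed to library compounds with dopamine controls for 90 minutes at 37 degrees C before luminescent detection.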
RGS4 inhibitor – human RGS4 inhibition; P49798; Transcreener GDP fluorescence polarization, RGS4-accelerated GTP hydrolysis; Potency, µM (doses to about 114 µM), inactives show at the top dose activity change, negative = inhibition, most hits filed as inhibitors; 390,000 tested, 0.039% active; AID 504845; active = well fitted inhibition curve with a large enough effect; inconclusive = small, poorly fitted or top-dose-only effect; inactive = no such curve, though single readings can be large or run the other way; note: potency is the fitted concentration of half-maximal effect; % is set by controls: 0 for no effect and ±100 for the full control effect; nearly all actives have a fitted effect of over 75% in size
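MLSMR compounds (23 nl, pin-transferred) preincubated 10 min at room temperature with a 500nM (2x) first reagent, then RGS4 at 900nM (2x) plus Transcreener GDP mix added; fluorescence polarization (620/688 nm) read before and after 90 min at 30 °C.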
Active calls of the source: *; i = inactive; ? = inconclusive; / = no result shown; ! = a repeat was not active; [ ] = remark or other dose.

SMILES	DRD3 agonist	pAkt inh	LDHA inh	PI4K2A inh	DRD3 antagonist	RGS4 inhibitor
Cc1ccc(C(C)NC(=O)NCCNc2ncccc2C#N)cc1 (stereo not drawn)	/	/	-1.5	/	/	/
CCCN(CC#N)CC(=O)NC(=O)NC(C)(C)C	/	/	4.3	/	/	/
Cc1c(C(=O)OCC(C)C)[nH]c2c1C(=O)CC(c1ccco1)C2 (stereo not drawn)	-11.3	i	3.4	-8.8	-53.3*	-41.0%
CC(C)CC1Nc2ncnc(N3CCN(c4ccccc4)CC3)c2N(Cc2ccccc2)C1=O (stereo not drawn)	-12.3	i	-2.5	-2.9	-78.3*!	7.0%
CCN(CC)c1ccc2c(C)c(CO)c(=O)oc2c1	7.9	i	0.6	-4.1	-17.1	-19.8%
Cc1sc(NC(=O)/C=C/c2ccco2)c(C(=O)OC(C)C)c1C	31.8*	i	-6.9	-1.7	5.3	-26.7%
CN(CC1CCN(CCc2cccc(C(F)(F)F)c2)CC1)C(=O)c1ccc(F)cc1F	-26.7	i	-1.5	3.4	-69.2*	-19.3%
COc1ccc(C(CNC(=O)CCNS(=O)(=O)c2ccc(Br)cc2)N2CCOCC2)cc1 (stereo not drawn)	-19.4	i	-0.4	0.4	-4.6	-10.2%
Cc1cccc(C)c1NC(=O)CN(C)C(=O)c1ccc(-n2cncn2)c([N+](=O)[O-])c1	1.1	i	-1.5	0.8	-68.2*	8.2%
CCCN1CCC(NC(=O)CCc2nnc(Cc3cc(OC)ccc3OC)o2)CC1	12.0	i	-5.0	-2.6	20.2	-0.3%
Cc1ccc(C)n1-c1c(C(=O)NCCN2CCCCC2)sc2ncccc12	/	/	-5.7	/	/	/
COCCCNC(=S)NC1CC2CCC(C1)N2Cc1ccccc1 (stereo not drawn)	-18.9	i	-8.4	-4.1	-59.6*	19.3%
COc1cc2ccc(=O)oc2cc1O	5.6	i	5.9	0.2	10.3	-19.4%
N#Cc1ccccc1OCCCN1CCC(C(O)(c2ccccc2)c2ccccc2)CC1	-18.1	i	0.7	1.3	-96.2*	/
CS(=O)(=O)c1ncc(Cl)c(C(=O)Nc2ccc(OC(F)F)cc2)n1	-19.0	i	-9.0	3.7	-151.6*	?
Cc1cccc(OCCCOc2cccc3cccnc23)c1C	4.9	i	1.4	1.1	-54.0*	-2.9%
Cc1cccc(N2CC(C(=O)Nc3cc(Cl)ccc3-n3cncn3)CC2=O)c1C (stereo not drawn)	/	/	9.6	/	/	/
c1ccc(COc2ccc(OCCCN3CCCCC3)cc2)cc1	2.5	i	-22.8	2.1	-79.9*	6.6%
NC(=S)N/N=C/c1cccc(Cl)c1Cl	/	/	3.2	/	/	/
O=C(COC(=O)C1CCN(S(=O)(=O)c2ccccc2C(F)(F)F)CC1)NCc1ccc(F)cc1	256.7*	i	-4.2	-0.8	-17.8	-9.3%
S=c1[nH]nc(-c2cc(-c3ccco3)[nH]n2)n1-c1ccccc1Cl	-3.6	i	-4.6	-4.0	-51.7*	-9.7%
Cc1cc(Cl)cc(C)c1OCCOCCNCc1ccccc1	-8.6	i	-16.2	-1.0	-79.6*	21.9%
O=C(Cn1ccc2ccccc21)Nc1ccc2c(c1)OCO2	-3.2	i	-35.8*!	7.7	9.4	31.4%
Cc1nn(-c2ccccc2)c2sc(C(=O)NCCN3CCOCC3)cc12	2.7	i	-2.0	-0.5	-71.0*	29.9%
O=C(O)C1CCCCC1C(=O)NC1CCN(Cc2ccccc2)CC1 (stereo not drawn)	/	/	2.8	/	/	/
Cc1ccc(C(=O)NC(C2CC2)C2CC2)cc1	/	/	-1.8	/	/	/
CCC1CCC(N(C(=O)Cc2nc(-c3cccs3)oc2C)C2CC2)CC1 (stereo not drawn)	/	/	0.3	/	/	/
COC(=O)c1[nH]c2ccccc2c1NC(=O)CN1CCC(C(N)=O)(N2CCCCC2)CC1	1.0	i	-5.2	4.4	-54.4*	-13.5%
COc1cccc(OC)c1OCCNC(C)(C)C	9.5	i	-16.6	-2.3	4.7	24.8%
Nc1ccc(O)c2c1C(=O)c1ccccc1C2=O	-16.8	i	9.1	-28.7	-15.0	-34.7%
